In the library only some 3.4% were active in any assay of this set; here they are far more common.
14-3-3 Bad inh: disrupts binding of bovine 14-3-3 zeta to phospho-Bad peptide | inhibition, % at 21.7 µM | P63103 | 0.71% of 220,000 active | TR-FRET 14-3-3zeta/Dy647-pBad peptide displacement, 1 h;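 active = inhibition above about 70%, limit read from the data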;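 note: 0% = full 14-3-3 plus peptide FRET controls and 100% = background without 14-3-3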
Target sequence (P63103 whole entry, looked up): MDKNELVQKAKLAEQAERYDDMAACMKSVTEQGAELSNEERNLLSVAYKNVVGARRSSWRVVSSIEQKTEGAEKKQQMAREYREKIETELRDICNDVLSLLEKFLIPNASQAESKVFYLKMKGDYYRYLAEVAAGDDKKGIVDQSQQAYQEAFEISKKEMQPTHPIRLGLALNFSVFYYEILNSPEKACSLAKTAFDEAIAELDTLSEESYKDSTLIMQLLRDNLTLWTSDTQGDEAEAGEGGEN
Mcl1 Noxa PPI: Mcl-1/Noxa interaction inhibition; 1.5% of 220,000 active; inhibition, % at 21.7 µM; TR-FRET Mcl-1/Noxa peptide binding, 2 h; Q07820;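 active = compounds that cut the protein-peptide binding signal by more than 50% relative to plate controls in a single-dose test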;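 note: His-tagged Mcl-1 with rhodamine Noxa BH3 peptide and terbium anti-His antibody; 0% = Mcl-1 plus Noxa peptide wells and 100% = peptide-only wells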
Target sequence (Q07820 whole entry, looked up): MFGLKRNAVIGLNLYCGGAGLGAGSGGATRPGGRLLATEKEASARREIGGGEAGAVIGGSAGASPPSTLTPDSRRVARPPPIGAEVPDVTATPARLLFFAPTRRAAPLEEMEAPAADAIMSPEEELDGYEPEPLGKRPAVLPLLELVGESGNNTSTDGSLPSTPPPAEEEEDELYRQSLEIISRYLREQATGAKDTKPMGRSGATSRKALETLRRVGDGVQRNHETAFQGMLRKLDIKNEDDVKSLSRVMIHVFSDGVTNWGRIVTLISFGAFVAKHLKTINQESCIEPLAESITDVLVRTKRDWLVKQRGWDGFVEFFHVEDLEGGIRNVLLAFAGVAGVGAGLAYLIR
Mcl-1 Bim block: human Bim-Mcl-1 interaction inhibition; Bead-based flow cytometry, Bim peptide-Mcl-1 binding; inhibition, % at 10 µM; 0.1% of 190,000 active; in the data active = inhibition above about 40%;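 note: 0% = no compound tracer wells and 100% = peptide blocker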
eIF4E-4G inh: inhibitors of eIF4E and eIF4G interaction in translation initiation; P63073+Q04637; AID 782; 0.37% of 220,000 active; TR-FRET eIF4E-eIF4GI(517-606) binding, 2 h; inhibition, % at 21.7 µM;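 note: 0% = full FRET control wells and 100% = background wells lacking eIF4GI fragment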
p47phox inh: p47phox (human) inhibition. 0.53% of 220,000 active. AID 1274. inhibition, % at 24.7 µM. P14598. p47phox/p22phox peptide binding, fluorescence polarization, 2 h;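 note: 0% = p47phox with labelled peptide and 100% = labelled peptide alone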
Mcl1 Bid PPI: Mcl-1/Bid interaction inhibition; 0.97% of 220,000 active; TR-FRET Mcl-1/Bid-Dy647 peptide binding, 1536-well; inhibition, % at 21.7 µM; Q07820;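 active = compounds that cut the binding signal by more than half at the single screening dose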;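 note: His-tagged Mcl-1 with europium anti-His antibody binding Bid BH3 peptide; 0% = Mcl-1 plus peptide wells and 100% = peptide-only wells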
Starred values were filed as active, the others as inactive; x = no result shown; [ ] = dose if it differs, or a comment.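 Rule for the calls, unless noted: active = inhibition above about 30% (limit read from the data); inactive = the rest.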

SMILES	14-3-3 Bad inh	Mcl1 Noxa PPI	Mcl-1 Bim block	eIF4E-4G inh	p47phox inh	Mcl1 Bid PPI
NS(=O)(=O)c1cc2c(cc1Cl)NC(Cc1ccccc1)NS2(=O)=O (stereo not given)	-3	-6	x	-2	9	97*
CCOc1ccc(-c2cc(CCCC(=O)NCc3ccco3)no2)cc1	-1	15	0	-1	33*	-29
Cn1ccc(NC(=O)Nc2cccc([N+](=O)[O-])c2)n1	-4	16	0	0	-6	-8
COc1ccc(CN2CCN(S(=O)(=O)c3ccc(NC(C)=O)cc3)CC2)cc1	44	12	x	-10	2	45
O=C(CCc1nnc(C2CCCCC2)o1)N1CCC(Oc2cccnc2)CC1	1	-2	-4	-1	3	-4
O=C(Nc1nc2c(F)cc(F)cc2s1)C1CC(=O)N(Cc2ccco2)C1 (stereo not given)	9	59*	x	17	-11	-20
Nc1nc(Cl)nc2c1ncn2[C@@H]1O[C@H](CO)[C@@H](O)[C@H]1O	-1	-2	-1	-3	-2	-2
CCCCC1=NN(C(=O)c2cccnc2)C(O)(C(F)(F)F)C1 (stereo not given)	-1	13	x	1	-3	-21
O=c1[nH]c(-c2ccc(Cl)cc2)nc(=S)[nH]1	2	-19	x	0	-10	-62
Cc1cc(-c2nnc(-c3cccc(Cl)c3)o2)no1	-4	10	x	1	-13	0
Cc1ccc(NC(=O)COC(=O)/C=C/c2cccs2)cc1	-19	2	2	-2	-5	-8
CC(C)c1ccc(NS(=O)(=O)c2ccc(Cl)nc2)cc1	0	13	-2	1	-4	55*
O=C(CN1CCN(C(c2ccccc2)c2ccccc2)CC1)N1CCOCC1	73*	29	-6	2	-1	27
CC(OC(=O)c1cccc(N2C(=O)c3ccccc3C2=O)c1)C(=O)Nc1ccc(N(C)C)cc1 (stereo not given)	11	76*	-4	3	15	40
S=c1[nH]nc(-c2ccco2)n1/N=C/c1cccc(Cl)c1Cl	5	72*	-8	10	-15	-46
Cc1ccc(CNC(=O)/C=C/c2ccc(Br)o2)cc1	-2	38	-10	6	-12	-2
O=C(O)c1ccc(N2C(=O)CCCC2=O)cc1	3	59*	x	-1	-10	-28
CSc1nc(-c2ccco2)nn1S(=O)(=O)c1ccccc1	81*	23	-1	20	-3	-6
Cc1cc(C)cc(Nc2nc3ccccc3c(=O)[nH]2)c1	-10	20	-1	0	1	-13
Cc1ccc(NC(=O)COC(=O)CNC(=O)c2ccco2)cc1	-3	8	2	0	-5	-24
Cc1ccc(OCCC(=O)O)cc1	1	-9	x	6	-8	-13
COc1ccccc1/C=C/C(=O)c1c2c(c(C)[nH]c1=O)CCCC2	-6	8	-2	67*	-16	-19
Cc1ccc(-c2nn(CC(=O)N3CCOCC3)c(=O)c3ccccc23)cc1S(=O)(=O)N(C)C	2	0	x	-5	-1	1
CCC(CC)C(=O)Nc1cccc(S(=O)(=O)c2cccc(NC(=O)C(CC)CC)c2)c1	3	2	44*	-3	-22	-15
O=C(N/N=C/C1=C(N2CCOCC2)C(=C\c2ccccc2)/CC1)Nc1ccccc1	5	-19	-11	1	-14	-16
SMILES	14-3-3 Bad inh	Mcl1 Noxa PPI	Mcl-1 Bim block	eIF4E-4G inh	p47phox inh	Mcl1 Bid PPI
CC(C)n1cnc2cc(NCc3ccccc3O)ccc21	6	-40	x	5	-8	-181
C=CCOC(=O)/C(=C/c1ccco1)NC(=O)/C=C/c1ccccc1	-1	-20	x	2	-17	89*
Cc1ccc(O)c(N=NC2=C(O)CC(C)(C)CC2=O)c1	-14	-9	-9	-2	-20	-74
CCOc1ccc(OCCN2CCCCC2)cc1	40	25	0	1	2	2
COCCNc1nc(-c2cc(C)n(CCc3ccc(OC)cc3)c2C)cs1	60	57*	1	14	17	-2
COc1cc(C(=O)Oc2cccc(C)c2)cc(OC)c1OC	1	-9	-5	1	-21	-15
COc1ccccc1NC(=O)N1CCCC1C(=O)Nc1nnc(C(C)C)s1 (stereo not given)	78*[fluorescence artefact?]	-5	0	7	3	7
CC1=CC2=NC(=O)/C(=C\c3cc(C)n(-c4cccc(Cl)c4)c3C)C(=N)N2O1	-2	3	-4	0	-42	-14
O=C(c1cnccn1)N1CCc2ccccc2C1	93*	7	-2	-1	-11	-14
O=C(Cc1cccs1)N(Cc1ccco1)C1(C(=O)NC2CCCCC2)CCCCC1	-16	-12	0	4	43*	-61
CCOC(=O)C(C)n1ncn2cccc2c1=O (stereo not given)	3	12	1	43*[fluorescence artefact?]	-25	0
COC(=O)c1ccccc1C(=O)N1CCCC(CCC(=O)NCc2ccc(F)c(F)c2)C1 (stereo not given)	-2	11	-1	-1	-7	6
Cc1ccc(S(=O)(=O)NC(C(=O)O)c2ccccc2)cc1 (stereo not given)	-1	14	3	0	2	-19
OCCN1CCN(CC(O)COCc2ccc3c(c2)OCO3)CC1 (stereo not given)	49	21	-2	-1	6	18
COc1ccc(CNC[C@@H](CCCCN(C)Cc2ccc(OC)cc2)N2C[C@H](c3ccccc3)N(CCc3ccc(Cl)c(Cl)c3)C(=O)C2=O)cc1	-2	21	-4	1	50*	6
CC(NCC(O)COCCC12CC3CC(CC(C3)C1)C2)c1ccccc1 (stereo not given)	-5	2	0	5	-21	-13
CCN(CC)S(=O)(=O)c1cc(F)ccc1OC	3	-17	1	35*	-4	-3
COc1ccc(C(=O)N/N=C/c2ccc(OC(=O)c3cccc4ccccc34)c([N+](=O)[O-])c2)cc1	18	51*	-8	6	19	10
Cc1cc(C(F)(F)F)nn1CC(=O)NCc1ccco1	-7	19	-1	3	2	-28
CCOc1cc(C2c3c(oc4ccccc4c3=O)C(=O)N2c2nccs2)ccc1O (stereo not given)	27	-31	x	3	-69	56*
CCS(=O)(=O)N1CCN(c2ccc(C(=O)N3CCOCC3)cc2[N+](=O)[O-])CC1	6	16	x	4	-5	17
O=C(NN1C(=O)/C(=C/C=C/c2ccccc2)SC1=S)c1ccncc1	-14	14	3	5	-7	-5
Oc1[nH]c2ccccc2c1/C=N/N1CCCCC1	-6	-6	0	-9	-8	93*
CC1CC(C)CN(CC(=O)Nc2ccc3c(c2)OCCO3)C1 (stereo not given)	61	12	-3	2	32*	20
Cc1cc(S(=O)(=O)N2CCCC2)ccc1OCC(=O)NC1CCCC1	2	23	-2	1	7	-22
COc1cccc(-n2nc3c(=O)n(Cc4ccccc4Cl)nc(C)c3c2C)c1	0	3	-5	9	84*	3

Screening data as filed in PubChem BioAssay.
